A selection: hits, their analogues and other compounds. The true share with any hit is near 6%.
Tau fibril FP: inhibitors of human tau fibril formation. Potency, µM (doses to about 57.7 µM), actives largely listed as inhibitors. P10636. 280,000 compounds, 0.39% hits. K18 P301L tau heparin fibrillization, Alexa594 FP, 6 h; note: nearly all actives have a fitted effect of over 55% in size
Target sequence (P10636 561-689 P618L limits assumed): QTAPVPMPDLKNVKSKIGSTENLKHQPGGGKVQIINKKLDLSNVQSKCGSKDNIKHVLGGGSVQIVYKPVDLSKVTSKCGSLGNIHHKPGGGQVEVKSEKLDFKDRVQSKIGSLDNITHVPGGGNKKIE
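Human tau K18 […] P301L fragment, 15 uM unlabeled plus 0.24 uM Alexa 594-labeled tau (final), with compound and 20 uM heparin in 100 mM sodium acetate pH 7; 6 hr at 37 C, then Alexa 594 FP read.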
Tau fluor cs: counter-screen for tau fibril formation inhibitors | AID 1463 | 280,000 compounds, 0.93% hits | tau K18 P301L Alexa594 fluorescence, heparin fibrillization | Potency, µM (highest dose often 57.7 µM); note: nearly all actives have a fitted effect of over 55% in size
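Human K18 P301L tau (15 uM unlabeled plus 0.24 uM Alexa 594-labeled, final) in 100 mM sodium acetate pH 7 was mixed with compound and 20 uM heparin and incubated 6 hr at 37 C.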
Sfp PPTase inh: blocks B. subtilis Sfp PPTase activity; Q9F4F7; Biochemical Sfp PPTase activity, qHTS; Potency, µM, hits mostly inhibitors; 310,000 compounds, 3.5% hits; AID 1490;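 note: the enzyme is Sfp with the accession as filed and its product quenches rhodamine fluorescence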
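Compounds were incubated with enzyme (final 15 nM) for 15 min at room temperature before substrate addition started the reaction. Fluorescence at 525 nm excitation, 598 nm emission was recorded immediately and after 30 minutes.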
Tau fibril ThT: tau fibrillization inhibition (ThT binding); P10636; recombinant tau K18 P301L, heparin-induced fibrillization, ThT fluorescence; Potency, µM (titrated, usually from 57.4 µM), usual class: inhibitors; 270,000 compounds, 2.1% hits; note: nearly all actives have a fitted effect of over 55% in size
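Using a mix of unlabeled (15 uM) and Alexa 594-labeled (0.24 uM) tau K18 P301L, heparin-triggered fibrillization over 6 hr at 37 C was scored by ThT fluorescence.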
VDR inhibitor: blocks the human vitamin D receptor | P11473 | VDR-SRC2-3 peptide fluorescence polarization, 2 h | Potency, µM, actives largely listed as inhibitors | 400,000 compounds, 0.93% hits | AID 504847
Target sequence (P11473 whole entry, looked up): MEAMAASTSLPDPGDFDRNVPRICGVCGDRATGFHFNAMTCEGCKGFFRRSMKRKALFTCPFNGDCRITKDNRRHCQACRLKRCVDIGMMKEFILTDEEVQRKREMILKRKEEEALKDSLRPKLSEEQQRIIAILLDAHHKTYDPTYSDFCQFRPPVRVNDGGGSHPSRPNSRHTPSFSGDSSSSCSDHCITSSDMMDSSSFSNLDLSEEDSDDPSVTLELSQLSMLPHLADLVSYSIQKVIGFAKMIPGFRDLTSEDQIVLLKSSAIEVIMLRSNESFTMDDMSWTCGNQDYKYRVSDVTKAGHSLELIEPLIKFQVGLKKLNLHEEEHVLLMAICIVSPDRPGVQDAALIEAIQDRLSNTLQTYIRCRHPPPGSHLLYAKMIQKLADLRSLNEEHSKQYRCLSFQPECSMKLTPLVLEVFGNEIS
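VDR–SRC2-3 interaction, FP format. Cmpds 23 nl via pintool, brief spin, 2 h ambient incubation.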
PLK1 PBD inh: PLK1 (human) polo-box domain binding inhibition; Plk1 PBD binding of FITC phosphopeptide, fluorescence polarization; AID 720504; 360,000 compounds, 2.8% hits; P53350; Potency, µM, most hits filed as inhibitors; note: series mostly up to about 57 µM; nearly all actives have a fitted effect of over 65% in size
A number is an active result; – = inactive; ? = inconclusive; · = not tested or not shown; [ ] = another dose, or the depositor's remark. Calls come from the whole dose curve; as a rule, active = well fitted curve in the direction sought with a large enough effect; inconclusive = small, poorly fitted or top-dose-only effect, or another doubt; inactive = no such curve, though single readings can be large; an effect the other way counts as inactive or inconclusive.

SMILES | Tau fibril FP | Tau fluor cs | Sfp PPTase inh | Tau fibril ThT | VDR inhibitor | PLK1 PBD inh
CCCC[C@@H]1CCCO[C@@](C(=O)NCC2CC2)(C(F)(F)F)C1 | · | · | – | · | – | ·
Cc1cc(C)cc(OCC(=O)Nc2cccc(-c3nc4ccccc4[nH]3)c2)c1 | 22µM | 11µM[quencher] | · | – | – | ·
CCCc1[nH]nc2c1C(c1ccc(OC)c(CSC3=NCCS3)c1)C(C#N)=C(N)O2 (stereo not drawn) | – | – | 79µM | – | – | ?
COc1ccc(Nc2nc(-c3ccc(OC)cc3)c(CCC(=O)O)s2)cc1 | – | – | – | ? | ? | –
O=C(NC(=S)N(Cc1ccccc1)c1ccccn1)C1CC1 | – | – | – | ? | – | 21µM
Cc1ccc2c(c1)cc1c(=O)n(CC(=O)NCc3ccco3)nc(C)n12 | – | – | · | – | – | ·
O=C(NNc1ccnc2cc(Cl)ccc12)C1CCCCC1 | – | – | – | – | – | –
O=C(COC(=O)c1cc(S(=O)(=O)N2CCCCC2)ccc1Cl)NC1CCCCC1 | · | · | · | · | · | –
CCCCC(=O)NC(c1ccc(Cl)cc1)c1ccc2cccnc2c1O (stereo not drawn) | · | · | · | · | ? | 27µM
CCSc1nc2ccccc2n1C(=O)/C=C\c1ccc(OC)c(OC)c1 | ? | – | 50.1µM | 10µM | 50.1µM | –
COc1cccc(-c2nc(SCC(=O)NCC3CCCO3)c(-c3ccc(C)cc3)[nH]2)c1 (stereo not drawn) | – | ? | · | – | – | ·
CCOC(=O)C1=C(C)NC(SCc2cc(=O)[nH][nH]2)=C(C#N)C1c1cccs1 (stereo not drawn) | ? | ? | ? | 12.6µM | – | –
Cn1c(=O)c([N+](=O)[O-])c(NCc2ccc3c(c2)OCO3)c2ccccc21 | – | – | 50µM | – | – | –
COc1ccc(C(=O)/C=C/c2ccc(N(C)C)cc2)c(OC)c1 | – | 14µM[quencher] | – | ? | – | –
COc1ccc(-n2c(C)nc3cc(C(=O)NC4CCCC4)ccc32)cc1 | – | – | · | – | ? | ·
CC(=O)Nc1nc2n(n1)C(c1ccc(F)cc1)C=C(c1ccccc1)N2 (stereo not drawn) | – | – | 35.5µM | – | – | –
Cc1nc2sc(C(c3ccco3)N3CCN(C(c4ccccc4)c4ccccc4)CC3)c(O)n2n1 (stereo not drawn) | – | – | 7.9µM | – | – | –
CCOC(=O)C(NC(=O)CC)(Nc1ccccc1)C(F)(F)F (stereo not drawn) | – | – | – | ? | – | –
O=C(COC(=O)CCc1nc2ccccc2c(=O)[nH]1)Nc1ccc(Cl)cn1 | – | – | – | ? | ? | 15µM
Cc1cccc(CS(=O)(=O)c2nnc([C@H](Cc3ccccc3)NC(=O)OC(C)(C)C)o2)c1 | – | – | 18µM | – | ? | 2.7µM
COc1ccc(OCc2cccc(C(=O)Nc3ccc(CN4CCCCC4)cc3)c2)cc1 | – | ? | – | ? | – | –
COc1ccc(NC(=O)C2CCCCN2N)cc1OC (stereo not drawn) | ? | – | – | ? | – | 27µM
Cc1nc(SCC(=O)Nc2nc3ccccc3s2)c(C#N)c(C)c1C | – | – | 50µM | – | – | –
COC(=O)c1ccc(NC(=O)c2c(Br)cnn2C)cc1 | · | · | 35µM | · | ? | 24µM
CC1=CC(=O)C(C(C)C)=C/C1=N/OS(=O)(=O)c1ccccc1 | ? | ? | – | 14µM | – | –
SMILES | Tau fibril FP | Tau fluor cs | Sfp PPTase inh | Tau fibril ThT | VDR inhibitor | PLK1 PBD inh
O=C(O)CCC(=O)Nc1sc2c(c1C(=O)NC1CCCC1)CCCC2 | · | · | – | · | – | –
CC(C)c1nn2c(=O)cc(COC(=O)c3ccco3)nc2s1 | – | – | · | – | – | ·
CCOC(=O)C(C(=O)Nc1ccccc1)C1CCCCC1 (stereo not drawn) | – | – | – | – | – | –
COC(=O)c1ccc(=O)c2nc3/c(=C/O)c(O)cc(=O)c3[nH]c12 | – | ? | ? | · | – | 19µM
CCCCCCn1c(=O)n2n(c1=O)C[C@]1(OC(=O)NC3CCCC3)CN(S(=O)(=O)c3ccc(C)cc3)C[C@]1(O)C2 | · | · | · | · | · | –
O=C(O)c1ccc(/C=N/n2cc(-c3ccccc3)[nH]c2=S)cc1 | – | – | 18µM | ? | – | –
COc1ccccc1CNC(=O)c1ccc2c(c1)CCN2S(=O)(=O)c1ccc(Cl)cc1 | – | – | · | – | – | ·
Cc1ccc2c(c1)-c1onc(C(=O)N(C)c3ccc(F)cc3)c1CO2 | – | – | · | – | – | ·
C=CC1=C2C=C(C3CC3)N(C3CCCCC3)C=C2C(=O)C(C)(OC(=O)c2ccco2)C1=O (stereo not drawn) | –[11.6 µM] | –[11.6 µM] | – | –[11.5 µM] | · | ·
Cc1ccc(NC(=O)c2cc(-c3ccc(F)cc3)on2)cc1C | – | – | – | – | – | 24µM
CC1CCC(=C(C#N)c2nc(-c3cc4ccccc4oc3=O)cs2)CC1 (stereo not drawn) | – | – | – | ? | – | 27µM
O=[N+]([O-])c1cc(CN2CCCC2)c2cccnc2c1O | – | – | – | 16µM | – | –
Clc1cccc(Cc2c(C3CCCCC3)nc3c4ccccc4ccn23)c1 | · | · | · | · | · | –
CCCCCCCCCCCNC(=O)c1ccoc1C | – | – | – | – | 79µM | ?
CCOC(=O)c1c(NC(=O)c2ccoc2C)sc(C(=O)N(C)C)c1C | – | – | – | – | – | ?
COc1ccc(Nc2c3c(nc4ccc(NC(=O)/C=C/c5cc(OC)c(OC)c(OC)c5)cc24)CCCC3)cc1OC | – | ? | · | ? | – | ·
Cc1ccc(S(=O)(=O)c2[nH]c(-c3ccccc3)nc2SC(C)C(=O)O)cc1 (stereo not drawn) | – | – | · | – | – | ·
CC1(C)C(N(O)C(=O)Nc2ccc(Cl)cc2)N(c2ccc(Cl)cc2)C(=O)N1CC(=O)NN (stereo not drawn) | – | – | 100µM | – | – | –
COc1cccc(C2(C)NC(=O)N(CC(=O)Nc3ccc(N4CCOCC4)cc3)C2=O)c1 (stereo not drawn) | · | · | · | · | – | –
O=C1NC(=O)C2C3OC(C(Br)C3Br)C12 (stereo not drawn) | · | · | · | · | · | –
CCc1cccc(CC)c1NC(=O)CSc1nnc(C2CC2)n1C | · | · | – | · | 89µM | –
O=C(CN1C(=O)COc2ccccc21)NCCCN1CCOCC1 | · | · | – | · | – | –
Cc1ccc(C)c(CNS(=O)(=O)c2c(C)[nH]c(C)c2C(=O)N2CCCC2)c1 | · | · | – | · | – | –
CCCOc1ccc(N)cc1N | 7.08µM | 11.2µM[quencher] | 44.7µM | 3.16µM | ? | ?
CCOC(=O)c1sc(NC(=O)C2=COCCO2)c(C#N)c1C | · | · | · | · | ? | 27µM
COCC(=O)Oc1c(Sc2ccc(C)cc2)c(C)nn1C(C)(C)C | – | – | · | ? | ? | ·
COc1ccc(OC)c(C(c2nnnn2CC2CCCO2)N2CCN(C)CC2)c1 (stereo not drawn) | – | – | – | – | – | –
Cc1ccc(-c2ccc(C(=O)Nc3cccc(F)c3)o2)c2ccccc12 | – | ? | 71µM | ? | – | –
COc1ccc(C)cc1NC(=O)CSc1nnc(-c2ccccn2)n1Cc1ccco1 | – | – | – | – | – | –
CC(NC(=O)Cn1cc(C(=O)C2CC2)c2ccccc21)c1ccccc1 (stereo not drawn) | – | – | – | – | – | 30µM

Screening results deposited in PubChem BioAssay by National Center for Advancing Translational Sciences (NCATS).
